This is an account of results in PubChem BioAssay (Tox21).

Values without a mark were called inactive. Records with an inconclusive call do not appear. Entries that show only a call come without a potency. Calls of active or inactive are those of the source. Unless noted, calls come from the whole dose curve; as a rule, active = well fitted curve in the direction sought with a large enough effect in the repeat runs; inconclusive = weak or mixed curves; inactive = no such curve, though single readings can be large; an effect the other way counts as inactive or inconclusive.

The first test in a line: qHTS assay to identify small molecule agonists of the hypoxia (HIF-1) signaling pathway (AID 1224846; active = well fitted activation curve with a large enough effect in the signal ratio in the repeat runs, not every such curve was filed as active; the % refers to the signal ratio). As to conditions: HRE-bla ME-180 cells, beta-lactamase ratio, 17 h; series mostly up to 76.8 µM. Put shortly: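 Compounds added to ME-180 cells carrying hypoxia-response-element beta-lactamase reporter (0.5% dialyzed FBS, 5 h preplating), 17 h at 37C; agonist activity detected by CCF4-AM B/G FRET read-out.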
Background: Quantitative high-throughput screening tests each substance at several concentrations.
Regarding `CCCCCc1ccco1`, the result was inactive.
For `O=C(O)CCCc1c[nH]c2ccccc12`, the outcome was inactive.
On to `Cc1cc(CCCOc2c(C)cc(-c3noc(C(F)(F)F)n3)cc2C)on1`, for which the result was inactive.
Same read-out and setting: for `CC(C)(C(=O)c1cccnc1)c1cccnc1` the value was “inactive”; for `Cc1c[nH]c2ccccc12`, “inactive”.
The same measure, in the same setting: for `Oc1ccc2c(c1)Cc1ccccc1-2` the value was “inactive”; for `O=C1OC[C@H](Cc2cccc(O)c2)[C@H]1Cc1cccc(O)c1`, “inactive”; for `CC(C)OC(=O)c1ccccc1C(=O)OC(C)C`, “inactive”.
The same measure, in the same setting: for `CCC(=O)OCc1ccc(OC)cc1` the value was “inactive”; for `C/C(C=O)=C\c1ccccc1`, “inactive”.
As to `O=C(O)c1cccc(Oc2ccccc2)c1`, the result was inactive.
Same read-out and setting: for `CCO[Si](C)(CCCOCC1CO1)OCC` (stereo unspecified) the value was “inactive”; for `CSCC[C@H](NC(=O)[C@H](Cc1c[nH]c2ccccc12)NC(=O)CCNC(=O)OC(C)(C)C)C(=O)N[C@@H](CC(=O)O)C(=O)N[C@@H](Cc1ccccc1)C(N)=O`, “inactive”; for `CC(C)(C)C1(CCc2ccc(Cl)cc2)CO1` (stereo unspecified), “inactive”.
Same read-out and setting: for `CCCCCCC(CO)CCCC` (stereo unspecified) the value was “inactive”.
`O=C(O)c1cc(Cl)cc(Cl)c1O`: the outcome was inactive.
Turning to `Nc1c(Cl)cc(Cl)cc1[N+](=O)[O-]`, the outcome was inactive.
On the same count and under the same terms, for `BrC(Br)C(Br)Br` the value was “inactive”.
Still for that read-out and setting: for `CC(CN(CCN(CC(C)OCCO)CC(C)OCCO)CC(C)OCCO)OCCO` (stereo unspecified) the value was “inactive”.
For `CCC(Cl)CC(Cl)C(Cl)C(Cl)C(Cl)C(C)Cl` (stereo unspecified), the activation was 0.0674% [at 15.8 µM].
For `Cc1ccc(N(CCO)CCO)cc1`, the outcome was inactive.
On the same count and under the same terms, for `Cc1cccc(C)c1NC(=O)c1cc(S(N)(=O)=O)c(Cl)cc1O` the value was “inactive”.
The same measure, in the same setting: for `CN1C(CSCC(F)(F)F)Nc2cc(Cl)c(S(N)(=O)=O)cc2S1(=O)=O` (stereo unspecified) the value was “inactive”.

A short description of another test: qHTS assay to identify small molecule agonists of H2AX - cell viability counter screen (AID 1224847; calls by dose curve;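 note: wild-type CHO-K1 cells; top concentration of the series differs between compounds; nearly all actives have a fitted effect of over 30% in size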). Conditions: CHO-K1 viability, CellTiter-Glo luminescence, 3 h; series mostly up to 154 µM. In outline: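 CHO-K1 cells plated overnight at 37C, then exposed 3 h at 37C to compounds at 15 concentrations (0.76% DMSO final). Viability by CellTiter-Glo luminescence after 30 min at room temperature.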
On to `CC(C)c1ccc(C(=O)N=C(N)N)cc1S(C)(=O)=O`, for which the Potency entry is “inactive”.
Turning to `COc1cc(NC(C)CCCN)c2ncccc2c1` (stereo unspecified), the Potency result was “inactive”.
On the same count and under the same terms, for `CC(C(=O)O)c1ccc(C(=O)c2cccs2)cc1` (stereo unspecified) the value was “inactive”; for `CC(C)(C)NCC(O)COc1cccc2c1C[C@H](O)[C@H](O)C2` (stereo partly specified), “inactive”.
In the case of `CC(=O)C(C)=O`, the Potency entry was “inactive”.
With `CCN(CC)CCNC(=O)c1cc(Cl)c(N)cc1OC`, the Potency result is “inactive”.
The same measure, in the same setting: for `CNc1c2c(nn1C)CCCC2` the value was “inactive”; for `CNS(=O)(=O)c1cc(C(=O)N2CCC(CCN3C4CCC3CC(n3c(C)nc5ccccc53)C4)(c3cccc(F)c3)CC2)c(Cl)cc1F` (stereo unspecified), “inactive”.
As to `CC[C@@H](CO)NCCN[C@@H](CC)CO`, the Potency result is “inactive”.
For the compound `COc1ccc(-c2cc(=S)ss2)cc1`, the Potency result was “inactive”.
On the same count and under the same terms, for `Nc1nc2ccc(OC(F)(F)F)cc2s1` the value was “inactive”; for `CC(=O)N[C@@H](Cc1ccc(O)cc1)C(=O)O`, “inactive”.
Same read-out and setting: for `CC12CC3CC(C)(C1)CC(N)(C3)C2` the value was “inactive”; for `CC(=O)OCC1=C(C(=O)O)N2C(=O)[C@@H](NC(=O)CSc3ccncc3)[C@H]2SC1`, “inactive”; for `CCN(CC)CCOC(=O)C(c1ccccc1)c1ccccc1`, “inactive”.

A further test is described as follows: qHTS assay to identify small molecule antagonists of the estrogen related receptor (ERR) signaling pathway from Tox21 library (AID 1224848). Note: nearly all actives have a fitted effect of over 50% in size. Conditions: ERR reporter cell line, luciferase antagonist mode, 18 h; series mostly up to 92.4 µM. Put shortly: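 Compounds dissolved in DMSO are pin-transferred onto ERR reporter cells (2,000 per well) that have settled for 6 h at 37 C. Plates then incubate 18 h at 37 C before ONE-Glo luciferase reagent and a luminescence read 30 min later.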
For `COc1cc(NC(C)CCCN)c2ncccc2c1` (stereo unspecified), the Potency result was “inactive”.
Consider `O=C(O)CCCc1c[nH]c2ccccc12`, for which the Potency result was “inactive”.
Still for that read-out and setting: for `Cc1c[nH]c2ccccc12` the value was “inactive”.
On the same count and under the same terms, for `Oc1ccc2c(c1)Cc1ccccc1-2` the value was “inactive”; for `O=C(O)c1cccc(Oc2ccccc2)c1`, “inactive”; for `CCO[Si](C)(CCCOCC1CO1)OCC` (stereo unspecified), “inactive”.
Still for that read-out and setting: for `CC[C@@H](CO)NCCN[C@@H](CC)CO` the value was “inactive”.
With `O=C(O)c1cc(Cl)cc(Cl)c1O`, the Potency entry was “inactive”.
On the same count and under the same terms, for `Nc1c(Cl)cc(Cl)cc1[N+](=O)[O-]` the value was “inactive”.
In the case of `CC(=O)N[C@@H](Cc1ccc(O)cc1)C(=O)O`, the Potency entry was “inactive”.
The same measure, in the same setting: for `CC12CC3CC(C)(C1)CC(N)(C3)C2` the value was “inactive”; for `CC(=O)OCC1=C(C(=O)O)N2C(=O)[C@@H](NC(=O)CSc3ccncc3)[C@H]2SC1`, “inactive”.

The next test is described as follows: qHTS assay to identify small molecule agonists of the estrogen related receptor (ERR) signaling pathway from Tox21 library (AID 1224849; calls by dose curve; note: nearly all actives have a fitted effect of over 15% in size). Conditions: ERR reporter cell line, ONE-Glo luciferase, 18 h; at 92.4 µM (top of the series) unless noted. Put shortly:
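Luminescent agonist read-out (One-Glo, 30-minute room-temperature incubation) following 18-hour compound treatment at 37 C of the ERR cell line, which had been plated 6 hours before dosing.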
Take `COc1cc(NC(C)CCCN)c2ncccc2c1` (stereo unspecified): the activity change, positive = activation was -9.72% [at 42.5 µM].
Still for that read-out and setting: for `O=C(O)CCCc1c[nH]c2ccccc12` the value was 11.9%; for `Cc1c[nH]c2ccccc12`, 0.349% [at 42.5 µM].
As for `O=C(O)c1cccc(Oc2ccccc2)c1`, the activity change, positive = activation was -1.12%.
The same measure, in the same setting: for `CCO[Si](C)(CCCOCC1CO1)OCC` (stereo unspecified) the value was 0.152%.
On the same count and under the same terms, for `CC[C@@H](CO)NCCN[C@@H](CC)CO` the value was 0.599% [at 42.5 µM].
Regarding `O=C(O)c1cc(Cl)cc(Cl)c1O`, the activity change, positive = activation is 0.37%.
For `Nc1c(Cl)cc(Cl)cc1[N+](=O)[O-]`, the activity change, positive = activation is -2%.
The same measure, in the same setting: for `CC(=O)N[C@@H](Cc1ccc(O)cc1)C(=O)O` the value was 1.4% [at 42.5 µM].
On the same count and under the same terms, for `CC12CC3CC(C)(C1)CC(N)(C3)C2` the value was -0.576% [at 42.5 µM]; for `CC(=O)OCC1=C(C(=O)O)N2C(=O)[C@@H](NC(=O)CSc3ccncc3)[C@H]2SC1`, 0.532% [at 42.5 µM]; for `CN1C(CSCC(F)(F)F)Nc2cc(Cl)c(S(N)(=O)=O)cc2S1(=O)=O` (stereo unspecified), -16.7% [at 42.5 µM].

The next test in a line: qHTS RealTime-Glo MT Cell Viability Assay in HepG2 cells - 24 hour (AID 1224867). Note: nearly all actives have a fitted effect of over 50% in size. As to conditions: RealTime-Glo luminescence; series mostly up to 76.8 µM. Put shortly: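 Tox21 10K library screened in qHTS format on HepG2 cells carrying RealTime-Glo reagents. Compounds were added after a 5 h preincubation, and the luminescent signal from continuous culture was measured repeatedly during 40 h treatment.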
For the compound `CC(C)c1ccc(C(=O)N=C(N)N)cc1S(C)(=O)=O`, the Potency result was “inactive”.
The same measure, in the same setting: for `CC(C(=O)O)c1ccc(C(=O)c2cccs2)cc1` (stereo unspecified) the value was “inactive”; for `CCCCCc1ccco1`, “inactive”.
Still for that read-out and setting: for `O=C(O)CCCc1c[nH]c2ccccc12` the value was “inactive”; for `CC(C)(C)NCC(O)COc1cccc2c1C[C@H](O)[C@H](O)C2` (stereo partly specified), “inactive”.
Same read-out and setting: for `Cc1cc(CCCOc2c(C)cc(-c3noc(C(F)(F)F)n3)cc2C)on1` the value was “inactive”.
For `Oc1ccc2c(c1)Cc1ccccc1-2`, the Potency entry is “inactive”.
`O=C1OC[C@H](Cc2cccc(O)c2)[C@H]1Cc1cccc(O)c1`: the Potency result is “inactive”.
In the case of `CC(C)OC(=O)c1ccccc1C(=O)OC(C)C`, the Potency entry is “inactive”.
On to `CCC(=O)OCc1ccc(OC)cc1`, for which the Potency entry was “inactive”.
Turning to `C/C(C=O)=C\c1ccccc1`, the Potency result is “inactive”.
With `CNc1c2c(nn1C)CCCC2`, the Potency entry was “inactive”.
Consider `O=C(O)c1cccc(Oc2ccccc2)c1`, for which the Potency entry is “inactive”.
On to `CCO[Si](C)(CCCOCC1CO1)OCC` (stereo unspecified), for which the Potency entry was “inactive”.
As for `COc1ccc(-c2cc(=S)ss2)cc1`, the Potency entry is “inactive”.
On to `CC(C)(C)C1(CCc2ccc(Cl)cc2)CO1` (stereo unspecified), for which the Potency entry was “inactive”.
Still for that read-out and setting: for `CCCCCCC(CO)CCCC` (stereo unspecified) the value was “inactive”.
Still for that read-out and setting: for `O=C(O)c1cc(Cl)cc(Cl)c1O` the value was “inactive”; for `Nc1c(Cl)cc(Cl)cc1[N+](=O)[O-]`, “inactive”; for `CC12CC3CC(C)(C1)CC(N)(C3)C2`, “inactive”.
Consider `CCC(Cl)CC(Cl)C(Cl)C(Cl)C(Cl)C(C)Cl` (stereo unspecified), for which the activity change, negative = cytotoxicity was -1.2% [at 15.8 µM].
For `CC(=O)OCC1=C(C(=O)O)N2C(=O)[C@@H](NC(=O)CSc3ccncc3)[C@H]2SC1`, the Potency result was “inactive”.
Still for that read-out and setting: for `Cc1cccc(C)c1NC(=O)c1cc(S(N)(=O)=O)c(Cl)cc1O` the value was “inactive”.
As to `CN1C(CSCC(F)(F)F)Nc2cc(Cl)c(S(N)(=O)=O)cc2S1(=O)=O` (stereo unspecified), the Potency result was “inactive”.
